Bioassay records as filed in PubChem.
Hits are enriched below; roughly 4.6% of the tested compounds scored in any of these assays.
PfHsp90 yeast 2 = inhibits growth of yeast expressing Plasmodium falciparum Hsp90 | S. cerevisiae expressing PfHsp90, BacTiter-Glo ATP, 48 h; yeast lacking PDR1 and PDR3 efflux regulators | inhibition, % at 9.4 µM | AID 504621 | 0.32% of 310,000 active;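 active means every replicate shows inhibition above about 80%, whatever the replicate mean, limit read from the data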;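 further: 0% = DMSO neutral controls and 100% = 20 µM radicicol positive controls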
tim23-1 inh = growth inhibitors of tim23-1 mutant yeast; 1.3% of 330,000 active; AID 463212; S. cerevisiae tim23-1 growth, BacTiter-Glo luminescence, 24 h; inhibition, % at 20 µM;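 active means growth inhibition of the mutant yeast at or above 50%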;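 further: temperature-sensitive mutant grown at 25 °C; plate controls were DMSO-treated mutant yeast for no effect and medium wells lacking yeast for full effect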
TIM10 inh = TIM10 yeast growth inhibition. S. cerevisiae TIM10 strain growth, BacTiter-Glo luminescence, 24 h. inhibition, % at 10 µM. 1.4% of 330,000 active. AID 463195;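 active means inhibition of 40% or more at the single tested concentration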;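 further: wild-type TIM10 isogenic control strain grown at permissive 25 °C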
SKKanGAS inh = inhibitors of SKKanGAS S. pyogenes growth in kanamycin (SK-promoter or general growth effect) | BacTiter-Glo, 6 h | inhibition, % at 7.5 µM | 1.3% of 300,000 active;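 active means mean replicate score, as percent of positive control median, at least 50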;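 further: strain carries kanamycin resistance gene driven by streptokinase promoter and grows in 40 µg/ml kanamycin; loss of luminescence reflects streptokinase promoter inhibition or plain growth inhibition; 0% = median of DMSO wells and 100% = positive control at its reference dose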
tim10-1 inh = growth inhibitors of tim10-1 mutant yeast; AID 463190; inhibition, % at 20 µM; 2.2% of 330,000 active; S. cerevisiae tim10-1 ts strain growth, BacTiter-Glo, 24 h;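 active means inhibition of at least 40%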;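 further: mutant grown at 25 °C; 0% = DMSO wells with yeast and 100% = wells holding no yeast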
NALP3 yeast inh = inhibitors of NALP3 inflammasome in yeast. Yeast reconstituted NLRP3/ASC/caspase-1, beta-gal luminescence, 24 h. inhibition, % at 10 µM. 0.39% of 330,000 active. AID 2825;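 active means inhibition of 50% or more; inactive means inhibition below 50%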;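 further: plate controls were induced DMSO wells for no effect and uninduced yeast grown without galactose for full effect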
tim10-1 confirm = tim10-1 yeast growth inhibition, confirmed. shares compounds with tim10-1 inh. S. cerevisiae tim10-1 ts strain growth, BacTiter-Glo, 24 h. inhibition, % at 20 µM. 56% of 7,400 active. AID 463213;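 active means inhibition of yeast growth at or above a set limit in either of two repeat tests at 20 µM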;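 further: tim10-1 mutant grown at permissive 25 °C to find synthetic lethal compounds; 0% = DMSO yeast wells and 100% = medium wells without yeast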
The depositor's hits bear a star; ? = inconclusive; / = no result shown.

SMILES	PfHsp90 yeast 2	tim23-1 inh	TIM10 inh	SKKanGAS inh	tim10-1 inh	NALP3 yeast inh	tim10-1 confirm
Cc1ccc(OC(=O)c2ccc([N+](=O)[O-])cc2Cl)cn1	0	22	13	-1	43*	4	23
CCC1=C/C(=C/c2sc3ccccc3[n+]2CC)CC(C)(C)C1	-12	38	30	2	42*	23	35*
CCCCNC(=O)/C(=C\c1ccc([N+](=O)[O-])o1)NC(=O)c1ccccc1	-7	32	28	5	38	18	/
CCOc1ccc(NC(=O)CN2CCN(S(=O)(=O)c3ccc(Cl)cc3)CC2)cc1	23	37	10	2	41*	7	22
CC(=O)c1ccc2noc(-c3ccc(C)cc3)c2c1	-17	4	10	-3	6	15	/
O=S(=O)(c1cccc(NC(=S)N2CCN(c3ccccc3)CC2)c1)C(F)F	-28	20	18	1	33	12	/
O=C(Nc1ccccc1)c1cccnc1NCCc1ccccc1	23	44	28	-4	40*	10	32*
O=C(ON=C1CCN(S(=O)(=O)c2ccccc2)CC1)c1ccc(F)cc1	/	46	37	-3	52*	-2	54*
Cc1cc(O)ccc1Nc1nc(-c2cccs2)cs1	19	30	36	27	34	25	/
CC1=C(C(=O)OC(C)C)C(c2ccc(Cl)cc2)n2c(s/c(=C\c3ccc(OCC(=O)O)cc3)c2=O)=N1 (stereo not drawn)	-15	/	/	19	/	/	/
COc1c(OC(C)=O)ccc(/C=C/c2ccc3ccccc3n2)c1[N+](=O)[O-]	-9	48	40	-1	48*	16	32*
CC1=Nc2cc(C(=O)NCC3CCCO3)ccc2Sc2ccc(C)cc21 (stereo not drawn)	0	12	-8	1	12	2	/
Cc1cc(C)n(-c2cc(N3CCOCC3)nc(-c3ccccc3)n2)n1	-13	36	26	3	52*	6	13
CC(c1ccco1)N(C(=O)c1ccccc1F)c1ccccn1 (stereo not drawn)	31	13	11	-8	13	5	/
Cc1[nH]c2ccccc2c1C(=O)NS(=O)(=O)Nc1ccc(Cl)cc1	-6	10	10	4	2	0	/
CCc1ccc(C(=O)Cn2ncc(Cl)c(Cl)c2=O)cc1	0	-2	-1	-15	5	-13	/
S=C(NCC1CCCO1)Nc1ccc(Cl)c(Cl)c1 (stereo not drawn)	-5	29	38	5	41*	-4	26
CCOC(=O)c1ccc(NC(=O)CC2OCCN(CC)C2=O)cc1 (stereo not drawn)	?	35	34	-6	50*	21	62*
COc1ccc(Cl)cc1NC(=O)COC(=O)Cc1cc(OC)c(OC)c(OC)c1	/	29	-3	/	-1	17	/
COc1ccc(OC2CCN(S(=O)(=O)c3ccc(OC)cc3)CC2)cc1	1	45	8	-6	43*	26	42*
Cc1ccc(C)c(N2CCN(C(=O)c3ccc(CS(=O)Cc4cccc(Cl)c4)o3)CC2)c1 (stereo not drawn)	-2	13	0	-1	42*	15	-11
COc1ccc(C(C(=O)NC(C)(C)C)N(C[C@H]2CC[C@@H]([C@@H]3CC[C@H](CO)O3)O2)C(=O)c2ccccc2)cc1 (stereo partly drawn)	4	25	-7	/	14	/	/
Cc1cccc(-n2c(-c3ccc(Br)o3)n[nH]c2=S)c1	9	19	25	12	18	12	/
NC(=S)Nc1cccc2[nH]ccc12	-8	4	2	2	7	3	/
O=C(NCC1CC1)[C@]1(C(F)(F)F)C[C@H](CCC2CCCCC2)CCCO1	8	9	15	4	9	13	/
SMILES	PfHsp90 yeast 2	tim23-1 inh	TIM10 inh	SKKanGAS inh	tim10-1 inh	NALP3 yeast inh	tim10-1 confirm
Cc1cnn(Cc2cccnc2)c1N	31	-13	6	-19	10	10	/
COc1ccc(NC(=O)COC(=O)c2c3c(nc4ccccc24)CCCC3)cc1	/	1	20	9	21	22	/
O=c1oc2ccccc2cc1NCc1ccccc1O	-49	38	11	1	41*	-8	7
O=C(CN1CCN(S(=O)(=O)c2ccccc2)CC1)Nc1ccc(Cl)c(Cl)c1	/	10	25	-13	43*	9	30*
C=C1/C(=C\C=C2/CCC[C@]3(C)[C@@H]([C@H](C)/C=C/[C@@H](O)C4CC4)CC[C@@H]23)C[C@@H](O)C[C@@H]1O	/	41	10	9	44*	48	26
COc1ccc2c(c1)OC[C@H]1[C@H]2N2C(=O)c3cc(OC)c(OC)cc3NC(=O)[C@@]2(C)[C@H]1c1ccccc1	-27	31	13	/	29	9	/
COc1ccc(OC)c(-c2cc(C3CCN(C(=O)OC(C)(C)C)CC3)[nH]n2)c1	15	19	9	0	40	5	6
Fc1ccccc1NC(=S)N1CCN(Cc2ccccc2)CC1	21	3	5	19	-1	15	/
CC(=O)Nc1ccc(S(=O)(=O)NCCC(=O)OC(C)C(=O)NC2(C#N)CCCCC2)cc1 (stereo not drawn)	-1	-19	6	/	-14	7	/
CO/N=C/c1ccc(Oc2ccc([N+](=O)[O-])cc2[N+](=O)[O-])c(OC)c1	6	41	7	6	44*	23	34*
CCCN(CCC)C(=O)CC(c1ccccc1)c1cc(C)ccc1O (stereo not drawn)	-11	33	22	4	46*	5	34*
Cc1ccc2cc(C)c3nnc(SCc4ccc(C(=O)O)cc4)n3c2c1C	-6	4	-23	5	-1	8	/
Cc1ccccc1NC(=O)c1ccc(F)c(S(=O)(=O)N2CCN(c3ccccn3)CC2)c1	2	44	33	4	41*	6	39*
Cc1ccccc1OCC(=O)Nc1ccc2c(c1)n(C)c(=O)n2C	11	21	-4	-5	-6	10	/
COc1cc2ccccc2cc1C(=O)N(CCN(C)C)c1nc2c(C)cccc2s1	-5	28	32	10	56*	13	20
Cc1cnccc1CN(C)Cc1cn(C)nc1-c1ccc(Oc2ccccc2)cc1	3	36	28	14	40*	22	14
Cc1cccc(C)c1NC(=O)CN1C(=O)NC(C)(CCc2ccccc2)C1=O (stereo not drawn)	6	10	-11	5	3	19	/
C/C(CC(=O)Nc1ccc(Cl)c(C(F)(F)F)c1)=N\NC(=O)c1cnccn1	-37	34	17	4	49*	4	25
COc1ccc2c(c1)CCc1c(C(=O)N3CCCc4ccccc43)noc1-2	-22	42	34	-11	45*	28	34*
